Results on eight compounds are retold here after PubChem BioAssay.

The structures appear in SMILES notation. Calls of active or inactive are those of the source.

One assay concerns the target Albumin (Bos taurus) (UniProt P02769). The experiment in a line: bovine serum albumin binders on microarray, profiling panel, artefact control for SMM control protein annotation, biochemical, small-molecule microarray, Alexa647 label, 635/667 nm fluorescence (AID 1118).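 Also: score merges 667 nm emission intensity and signal-to-noise per printed compound spot.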 The note with it: BSA-A647 binding, fluorescence 635 nm, higher = more signal.
Assay [1] is described as follows: small-molecule microarray binders of probe aXIP, primary screen, biochemical, NeuroSMM set, 635/667 nm fluorescence (AID 1119).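 Also: probe is the protein aXip251-270 applied at 1 µg/mL to compound-printed slides; binding of probe to printed compounds measured as 667 nm fluorescence plus signal to noise.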 The note with it: higher = more signal, called active from +8 up or from −8 down.
A short description of assay [2]: small-molecule binders of probe aNOTCH3, primary screen, biochemical, small-molecule microarray, 635/667 nm fluorescence (AID 1120).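 Also: probe is a biotin-tagged antibody raised against NOTCH3 rather than NOTCH3 protein; score merges spot fluorescence near 667 nm with spot signal to noise.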 The note with it: higher = more signal.
The nature of assay [3]: small-molecule binders of probe aNOTCH2, primary screen, biochemical, small-molecule microarray, 635/667 nm fluorescence (AID 1121).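 Also: score merges feature fluorescence read at 667 nm with its signal to noise.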 The note with it: higher = more signal.
Assay [4] addresses Carbonic anhydrase 2 (Homo sapiens) (UniProt P00918). As to the kind of experiment: CAII small-molecule binders, profiling panel, biochemical, small-molecule microarray, Alexa647-labelled CAII (AID 1122). Particulars: CAII-A647 binding fluorescence, higher = more signal.
Assay [5] is described as follows: COS7 lysate on small-molecule microarray, probe aHis, 635 nm (AID 1123).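 Also: z-score combines 667nm fluorescence intensity with signal-to-noise per printed compound spot.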 Particulars: COS7 cell lysate, fluorescence, higher = more signal.
Assay [6] in a line: compound binding in COS7 lysate, probe aLAP1, primary screen, cell lysate, small-molecule microarray (AID 1124).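 Also: lysate comes from COS7 cells expressing LAP1 and is applied at 0.3 µg/mL; score merges spot fluorescence near 667 nm with signal-to-noise over triplicate slides.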 Particulars: probe aLAP1, fluorescence, higher = more signal.
Another assay relates to Sam68 (KHDRBS1). As to the kind of experiment: Sam68 small-molecule binders, primary screen, biochemical, small-molecule microarray, 635 nm fluorescence (AID 1125).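 Also: score merges 667 nm channel intensity with signal to noise over triplicate slides.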 Particulars: small-molecule microarray binding, higher = more signal.
In assay [7] the test system is Chordin-like protein 2 (CHRDL2). As to the kind of experiment: CHRDL2 small-molecule binders, primary screen, biochemical, small-molecule microarray, 635 nm fluorescence (AID 1126).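 Also: printed compound slides probed with Chrdl2 protein at 4 µg/mL for 1 h at 4 C; score merges 667 nm emission intensity with signal to noise over three replicate slides.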 The note with it: small-molecule microarray binding, fluorescence 635 nm; higher = more signal.
For assay [8], the target named is Concanavalin-A (Canavalia ensiformis) (UniProt P02866). The experiment in a line: ConA small-molecule binders, primary screen, artefact control for SMM control protein annotation, biochemical, small-molecule microarray, Alexa647 label, 635 nm (AID 1127).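 Also: z combines 667 nm emission intensity with signal-to-noise across three replicate slides.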 The note with it: ConA-A647 binding fluorescence, higher = more signal.
Assay [9] can be described thus: anti-His antibody binders, primary screen, artefact control for SMM control protein annotation, biochemical, small-molecule microarray, 635 nm fluorescence (AID 1128).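 Also: score merges feature fluorescence with signal-to-noise for each printed compound spot.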 The note with it: anti-His Alexa647 antibody binding, higher = more signal.
Assay [10] concerns Human papillomavirus type 1a E7 protein (residues 1-88). The experiment in a line: HPV1a E7 small-molecule binders, primary screen, biochemical, small-molecule microarray, residues 1-88, 635 nm (AID 1129). Particulars: small-molecule microarray binding, fluorescence 635 nm; higher = more signal.
Assay [11] has as its target Focal adhesion kinase 1 (Homo sapiens) (UniProt Q05397). The experiment in a line: small-molecule microarray binders of FAK, primary screen, biochemical, 635/667 nm fluorescence, BSA, DTT (AID 1130).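 Also: composite of spot emission at 667 nm and signal to noise over triplicate slides.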 The note with it: PTK2 binding, 635 nm fluorescence, higher = more signal.
Assay [12] deals with Fibrinogen (Alexa647-labelled). The experiment in a line: fibrinogen binders on compound microarrays, profiling panel, artefact control for SMM control-protein annotation, biochemical, small-molecule microarray, 635/667 nm fluorescence (AID 1131).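 Also: z-score merges 667 nm fluorescence with per-spot signal-to-noise over triplicate slides.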 Particulars: fibrinogen-A647 binding fluorescence, higher = more signal.
For assay [13], the target named is Follistatin (Homo sapiens) (UniProt P19883). As to the kind of experiment: follistatin binders on small-molecule microarrays, primary screen, biochemical, small-molecule microarray, 635/667 nm fluorescence (AID 1132). The note with it: FST binding, 635 nm fluorescence, higher = more signal.
For assay [14], the target named is Fibroblast growth factor 2 (Homo sapiens) (UniProt P09038). As to the kind of experiment: FGF2 binders on small-molecule microarrays, primary screen, biochemical, small-molecule microarray, 635/667 nm fluorescence (AID 1133). The note with it: small-molecule microarray binding, FGF2, fluorescence 635/667; higher = more signal.
A short description of assay [15]: mitochondrial membrane potential change in A549 cells, profiling panel, cell-based, JC-1 fluorescence, basal, 24 h, 100 nL (AID 1138).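 Also: A549 lung adenocarcinoma cells under basal conditions with no added stimulus; test concentration not given here.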 Particulars: higher = more signal.
A further assay concerns Lefty1. The experiment in a line: Lefty1 binders on small-molecule microarrays, primary screen, biochemical, small-molecule microarray, 635/667 nm fluorescence (AID 1139). The note with it: small-molecule microarray binding, fluorescence 635/667; higher = more signal.
The subject of assay [16] is wheat germ agglutinin (Triticum aestivum), Alexa647-labelled. The experiment in a line: wheat germ agglutinin binders on compound microarrays, profiling panel, artefact control for SMM control-protein annotation, biochemical, small-molecule microarray, 635/667 nm fluorescence (AID 1140).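 Also: score merges 667 nm feature emission with signal to noise over triplicate slides.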 The note with it: WGA-A647 binding, 635 nm fluorescence, higher = more signal.
Assay [17] addresses Luciferin 4-monooxygenase (Photinus pyralis) (UniProt P08659). The experiment in a line: firefly luciferase enzyme inhibitors, primary screen, biochemical, luminescence, purified enzyme, 2006 set (AID 1141).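 Also: cell-free assay with purified firefly luciferase at 100 ng per well in PBS; test concentration not given here.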 The note with it: SteadyGlo luminescence, 30 min, higher = more signal, called active from +8 up or from −8 down.

Albumin (Bos taurus), sequence (P02769 whole entry, looked up): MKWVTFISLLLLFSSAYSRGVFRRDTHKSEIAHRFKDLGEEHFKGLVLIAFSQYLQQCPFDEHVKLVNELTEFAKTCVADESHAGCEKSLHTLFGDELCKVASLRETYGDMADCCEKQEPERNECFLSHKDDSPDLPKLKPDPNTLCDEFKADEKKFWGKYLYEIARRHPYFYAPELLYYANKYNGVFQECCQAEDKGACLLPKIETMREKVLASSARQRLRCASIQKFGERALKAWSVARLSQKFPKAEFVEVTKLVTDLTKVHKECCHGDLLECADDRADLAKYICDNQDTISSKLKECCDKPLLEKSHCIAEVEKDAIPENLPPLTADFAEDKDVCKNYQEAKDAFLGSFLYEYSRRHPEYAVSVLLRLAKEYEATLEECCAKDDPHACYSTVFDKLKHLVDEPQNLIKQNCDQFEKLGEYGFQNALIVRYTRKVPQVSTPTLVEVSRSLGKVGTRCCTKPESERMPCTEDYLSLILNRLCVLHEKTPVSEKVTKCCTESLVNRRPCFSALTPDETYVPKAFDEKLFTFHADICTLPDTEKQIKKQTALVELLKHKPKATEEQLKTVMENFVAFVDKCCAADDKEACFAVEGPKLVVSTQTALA
Follistatin (Homo sapiens), sequence (P19883 whole entry, looked up): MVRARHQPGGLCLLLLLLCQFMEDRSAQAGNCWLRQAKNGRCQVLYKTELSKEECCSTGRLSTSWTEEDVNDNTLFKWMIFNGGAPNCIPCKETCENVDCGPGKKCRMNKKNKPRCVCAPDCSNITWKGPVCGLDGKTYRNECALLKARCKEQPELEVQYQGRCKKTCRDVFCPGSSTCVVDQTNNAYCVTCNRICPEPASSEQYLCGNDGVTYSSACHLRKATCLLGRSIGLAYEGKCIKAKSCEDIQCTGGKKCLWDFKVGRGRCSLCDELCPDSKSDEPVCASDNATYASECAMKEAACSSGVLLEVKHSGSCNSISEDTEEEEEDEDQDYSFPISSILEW
Concanavalin-A (Canavalia ensiformis), sequence (P02866 whole entry, looked up): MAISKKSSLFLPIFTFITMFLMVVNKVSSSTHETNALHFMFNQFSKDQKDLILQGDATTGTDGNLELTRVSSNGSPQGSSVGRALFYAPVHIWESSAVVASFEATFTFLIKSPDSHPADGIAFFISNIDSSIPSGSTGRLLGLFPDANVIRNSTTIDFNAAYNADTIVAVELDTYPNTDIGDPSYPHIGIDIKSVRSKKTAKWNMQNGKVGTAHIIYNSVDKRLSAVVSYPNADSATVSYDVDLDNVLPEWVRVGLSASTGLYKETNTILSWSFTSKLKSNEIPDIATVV
Fibroblast growth factor 2 (Homo sapiens), sequence (P09038 whole entry, looked up): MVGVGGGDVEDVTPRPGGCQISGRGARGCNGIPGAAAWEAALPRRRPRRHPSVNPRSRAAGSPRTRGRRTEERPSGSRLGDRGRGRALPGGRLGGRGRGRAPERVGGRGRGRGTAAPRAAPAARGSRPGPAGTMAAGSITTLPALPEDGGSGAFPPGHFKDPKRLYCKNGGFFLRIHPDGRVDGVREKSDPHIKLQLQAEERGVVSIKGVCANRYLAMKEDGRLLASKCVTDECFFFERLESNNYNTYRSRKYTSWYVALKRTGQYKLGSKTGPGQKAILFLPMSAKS
Focal adhesion kinase 1 (Homo sapiens), sequence (Q05397 whole entry, looked up): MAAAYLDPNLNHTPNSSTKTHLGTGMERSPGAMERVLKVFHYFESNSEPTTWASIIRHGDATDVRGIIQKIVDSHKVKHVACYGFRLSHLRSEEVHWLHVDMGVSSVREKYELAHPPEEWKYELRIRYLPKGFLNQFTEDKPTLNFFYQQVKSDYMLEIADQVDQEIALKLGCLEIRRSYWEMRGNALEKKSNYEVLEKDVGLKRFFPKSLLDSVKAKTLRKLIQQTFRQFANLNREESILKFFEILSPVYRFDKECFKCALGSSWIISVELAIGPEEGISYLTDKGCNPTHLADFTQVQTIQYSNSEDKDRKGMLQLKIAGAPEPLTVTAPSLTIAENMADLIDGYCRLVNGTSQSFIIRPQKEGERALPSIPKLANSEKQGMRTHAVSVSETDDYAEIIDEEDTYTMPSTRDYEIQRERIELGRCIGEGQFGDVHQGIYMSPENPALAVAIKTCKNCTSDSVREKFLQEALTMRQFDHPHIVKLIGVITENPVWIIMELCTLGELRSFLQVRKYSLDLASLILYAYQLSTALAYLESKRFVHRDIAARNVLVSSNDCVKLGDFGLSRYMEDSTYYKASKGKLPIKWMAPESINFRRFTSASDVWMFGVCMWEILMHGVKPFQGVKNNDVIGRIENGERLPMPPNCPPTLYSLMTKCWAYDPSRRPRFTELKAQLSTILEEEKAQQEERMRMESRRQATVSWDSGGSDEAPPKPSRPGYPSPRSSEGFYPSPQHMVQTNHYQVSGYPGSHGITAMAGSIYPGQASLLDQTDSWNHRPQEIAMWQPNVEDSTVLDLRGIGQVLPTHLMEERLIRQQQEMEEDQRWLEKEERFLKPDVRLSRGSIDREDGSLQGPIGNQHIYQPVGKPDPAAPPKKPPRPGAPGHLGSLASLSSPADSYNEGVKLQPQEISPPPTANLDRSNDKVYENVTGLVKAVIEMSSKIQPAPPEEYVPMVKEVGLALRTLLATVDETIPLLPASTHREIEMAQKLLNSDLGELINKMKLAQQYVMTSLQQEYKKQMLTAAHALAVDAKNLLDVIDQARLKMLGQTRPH
Luciferin 4-monooxygenase (Photinus pyralis), sequence (P08659 whole entry, looked up): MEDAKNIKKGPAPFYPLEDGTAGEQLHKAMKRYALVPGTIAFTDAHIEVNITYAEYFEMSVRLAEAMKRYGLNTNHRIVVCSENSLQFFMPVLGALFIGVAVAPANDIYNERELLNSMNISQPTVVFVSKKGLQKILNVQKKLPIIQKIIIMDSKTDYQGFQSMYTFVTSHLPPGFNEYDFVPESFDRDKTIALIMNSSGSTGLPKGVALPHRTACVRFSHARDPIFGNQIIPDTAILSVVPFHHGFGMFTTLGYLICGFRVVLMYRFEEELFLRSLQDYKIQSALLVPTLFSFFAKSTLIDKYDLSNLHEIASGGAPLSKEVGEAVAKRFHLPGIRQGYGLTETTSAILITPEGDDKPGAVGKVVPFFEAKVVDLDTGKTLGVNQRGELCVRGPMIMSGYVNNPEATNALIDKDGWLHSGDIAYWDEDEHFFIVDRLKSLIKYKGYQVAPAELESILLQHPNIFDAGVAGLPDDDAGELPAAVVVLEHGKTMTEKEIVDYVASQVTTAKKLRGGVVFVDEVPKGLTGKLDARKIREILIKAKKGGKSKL

For the compound `CC(C)[Si](C#C[Si](C(C)C)(C(C)C)C(C)C)(O[C@H](C)c1cn([C@H](CO)Cc2ccccc2)nn1)C(C)C`, the composite z-score with Albumin (Bos taurus) is 0.544; in assay [2] it was -0.0699; in [3] it was -0.145; in [4], 0.0728; in assay [5] it was 0.713; in assay [6], -0.268. The composite z-score is 0.193 in the assay with Sam68 (KHDRBS1); 0.498 in assay [7]; 1.03 in assay [8]; 0.0517 in assay [9]; 0.209 in [10]; 0.21 in assay [11]. For the same compound, the composite z-score in assay [12] is 0.259; in [13], -0.093; in assay [14], 0.288; in the assay on Lefty1 it was 0.412; in assay [16], 0.141. Moreover, the composite Z-score in [1] was -0.397 (inactive). For the same compound, the results for the z-score in assay [15] and in assay [17] were 0.476 and -1.03 (inactive), respectively.
Turning to `COc1cc(OC)c(C(O)C2C=CC3C(=O)N(C)C(=O)C3N2NC(=O)OC(C)(C)C)cc1Br` (stereo not given), the composite z-score in the assay with Albumin (Bos taurus) amounted to 0.881; in [2], 0.398; in [3], 0.354; in assay [4] it was 0.584; in assay [5], 3.05; in [6], 0.91. The composite z-score in the assay with Sam68 (KHDRBS1) is 1.3; in assay [7] it was -0.251; in assay [8], 1.09; in [9] it was 0.476; in assay [10], 1.29; in [11], 0.776. Also, the composite z-score in [12] was found to be 1.03; in [13], 1.25; in [14] it was 0.128; in the assay with Lefty1, 0.42; in assay [16], 1.23. The composite Z-score in assay [1] is 0.182 (inactive). For the same compound, the z-score in assay [15] is -0.942; in assay [17], -0.996 (inactive).
With `NC(N)=NCCCn1cc(CNC(=O)[C@@H](N)Cc2ccccc2)nn1`, the composite z-score with Albumin (Bos taurus) is 0.0958; in [2], 0.0126; in assay [3] it was -0.0279; in assay [4], 0.948; in assay [5] it was 0.96; in assay [6] it was 0.155. The composite z-score in the assay with Sam68 (KHDRBS1) was -0.103; in assay [7], 0.57; in [8], -0.739; in assay [9], 0.499; in [10], -0.505; in assay [11] it was -0.242. In addition, the composite z-score was -0.845 in [12]; 1.42 in assay [13]; 0.943 in assay [14]; 1.05 with Lefty1; 0.465 in assay [16]. In [1], the composite Z-score is 0.79 (inactive). In addition, the results for the z-score in assay [15] and in assay [17] were -0.55 and 0.36 (inactive), respectively.
Consider `COCCOC(=O)N1C(=O)[C@@]2(c3cc(C#CC4(O)CCCCCC4)ccc31)[C@H](c1ccc(O)cc1)N1[C@H](c3ccccc3)[C@H](c3ccccc3)OC(=O)[C@H]1[C@@H]2C(=O)NC[C@H](O)c1ccccc1`, for which the composite z-score with Albumin (Bos taurus) was 0.179; in assay [2], -0.0133; in assay [3], 0.0296; in assay [4] it was 0.522; in assay [5], 2.46; in assay [6] it was 1.46. In addition, the composite z-score is 1.3 in the assay on Sam68 (KHDRBS1); 0.97 in [7]; 1.02 in [8]; 0.496 in [9]; 1.16 in assay [10]; 0.987 in assay [11]. The composite z-score in assay [12] was found to be 0.87; in [13] it was 1.26; in assay [14], 1.64; in the assay on Lefty1, 1.28; in assay [16], 0.733. Moreover, the composite Z-score in assay [1] was 0.534 (inactive). Besides, the z-score is -0.939 in assay [15] and -0.001 (inactive) in assay [17].
Regarding `[N-]=[N+]=Nc1ccccc1C[C@]1(C(=O)N2CCOCC2)N=C(c2ccc(OCCCO)cc2)O[C@H]1c1ccccc1`, the composite z-score with Albumin (Bos taurus) was 0.806; in [2], -0.0902; in assay [3], -0.204; in assay [4], 0.627; in [5], 1.99; in assay [6], 0.221. In addition, the composite z-score in the assay on Sam68 (KHDRBS1) came out at 1.36; in [7], 0.764; in assay [8] it was 1.15; in [9], 2.06; in assay [10], 1.21; in assay [11] it was 0.3. For the same compound, the composite z-score in assay [12] came to 0.905; in assay [13] it was 1.42; in [14] it was 1.81; with Lefty1 it was 0.435; in [16] it was 1.2. Also, the composite Z-score in [1] was 0.339 (inactive). Besides, the figures for the z-score in [15] and in assay [17] were 2.81 and -2.31 (inactive), respectively.
`COC(=O)[C@@]1(Cc2ccc(F)cc2)[C@H]2c3cc(C(=O)N(C)C)n(CCc4ccc(O)c(OC)c4)c3C[C@H]2CN1C(=O)c1ccccc1`: the composite z-score with Albumin (Bos taurus) was 0.24; in assay [2] it was 0.842; in assay [3], 1.02; in [4] it was 0.25; in assay [5], 0.694; in assay [6], 0.311. Further, the composite z-score with Sam68 (KHDRBS1) was 0.326; in [7], 0.497; in assay [8] it was -0.0415; in assay [9] it was 0.339; in assay [10] it was 0.923; in assay [11] it was 0.0947. Further, the composite z-score in assay [12] was 0.886; in assay [13], 0.472; in [14], 0.741; in the assay on Lefty1, -0.244; in assay [16], 0.312. For the same compound, the composite Z-score in assay [1] was -0.399 (inactive). In addition, the z-score was 0.345 in assay [15] and 0.215 (inactive) in [17].
As to `C=C[C@@H](OC)[C@H](OC(=O)Nc1ccc(SC)cc1)c1ccc(O)c(F)c1`, the composite z-score is 0.622 with Albumin (Bos taurus); 0.0337 in assay [2]; -0.0891 in assay [3]; 0.699 in assay [4]; 2.18 in [5]; 0.683 in assay [6]. Further, the composite z-score in the assay on Sam68 (KHDRBS1) was determined as 1.07; in assay [7], 0.0611; in [8], 0.0462; in assay [9] it was 3.07; in assay [10], 1.23; in assay [11], 0.566. In addition, the composite z-score is 0.763 in assay [12]; 1.11 in assay [13]; 0.207 in [14]; 0.885 with Lefty1; 0.679 in assay [16]. Besides, the composite Z-score in [1] is -0.584 (inactive). Moreover, the z-score in assay [15] is -1.47; in assay [17] it was -1.59 (inactive).
Consider `CCOC(=O)C[C@H]1[C@H](OC(=O)c2cc3ccccc3oc2=O)[C@@H](NC(=O)Cc2ccc(OC)cc2)c2cc(OCCCO)ccc2N1C(=O)c1ccc2ccccc2n1`, for which the composite z-score in the assay with Albumin (Bos taurus) was -0.116; in assay [2] it was -0.152; in assay [3] it was -0.0666; in assay [4] it was 0.353; in assay [5], 0.303; in assay [6] it was 0.096. For the same compound, the composite z-score in the assay with Sam68 (KHDRBS1) was determined as 0.206; in assay [7] it was 0.583; in assay [8] it was 0.0304; in assay [9], 1.37; in assay [10], 0.649; in assay [11], 0.199. For the same compound, the composite z-score in assay [12] was 0.122; in assay [13], 0.93; in [14] it was 0.956; with Lefty1, 0.838; in assay [16] it was 0.0863. Moreover, the composite Z-score in assay [1] is -0.431 (inactive). In addition, the z-score was -0.013 in [15] and 0.0113 (inactive) in [17].
